Experimental data reported in PubChem BioAssay (Tox21).
Inconclusive results are not listed. A call without a number means that no potency is given here. The source made the active and inactive calls. Calls come from the whole dose curve.

Molecular target: Beta-2 adrenergic receptor (Homo sapiens) (UniProt P07550)
Experiment: Adrenergic beta2 receptor (ADRB2) small molecule agonists, cell-based qHTS assay (AID 1963593)
Conditions: CHO-ADRB2 cells, cAMP HTRF, 30 min; series mostly up to 92.4 µM
Description: National Center for Advancing Translational Sciences [NCATS]
Division of Preclinical Innovation [DPI]
U.S. Environmental Protection Agency [EPA]
National Institutes of Environmental Health Sciences [NIEHS]
National Toxicology Program [NTP]
U.S. Food and Drug Administration [FDA]
Beta adrenergic receptors (Beta-ARs) belong to the G-protein coupled receptor (GPCR) superfamily, includes three subtypes - beta1, beta2, and beta3. Beta1-AR is the predominant receptor subtype expressed in the heart, and beta2-AR is expressed in the kidney, lung, blood vessel and in the heart, and beta3 is found in the adipocytes. Beta1 and 2 ARs couple to Gs protein and elevate cyclic adenosine mono phosphate (cAMP), which activates protein kinase A and leads to the downstream signaling responsible for the physiological actions. Beta-AR agonists or antagonists are the most prescribed therapeutic agents for heart failure and asthma, and these were one of the first target receptors for the rational drug design. Tox21 10K compound library was screened using the cAMP-Gs dynamic assay (Cisbio Bioassays, Shelton, CT) to identify agonists/antagonists of the Gs-coupled human adrenergic, beta2 receptor (ADRB2) in the CHO-ADRB2 cell line (Codex BioSolutions, Inc. Gaithersburg, MD), which stably over-expresses ADRB2. The principle of cAMP-Gs dynamic assay is based on HTRF technology, which facilitates the fluorescence resonance energy transfer (FRET) between donor Europium cryptate and acceptor d2-labeled cAMP. The cAMP generated within cells competes with the red acceptor, d2-labled cAMP, for binding to the monoclonal anti-cAMP-cryptate (Europium donor). An increase in intracellular cAMP leads to the disruption of FRET signal, and the signal is inversely proportional to the cAMP concentration. Isoproterenol HCl (Sigma-Aldrich, St. Louis, MO) was used as a positive control in the screening.
Tox21 Assay Protocol Summary:
CHO-ADRB2 cells were dispensed at 1,000/well in 4uL assay medium into white/solid 1536-well plates (Greiner Bio-One North America Inc., Monroe, NC) using a Multidrop Combi dispenser (ThermoFisher Scientific, Waltham, MA). The assay plates were incubated at 37C and 5% CO2 for an overnight (18-20hr). Then positive control and test compounds dissolved in DMSO were transferred to the assay plates at 23nL using a Pintool station (Wako, San Diego, CA). Following the compound and positive control transfer, 1uL stimulation mix containing 100uM IBMX and 25uM Ro-20-1724 was added to each well of the assay plates using BioRAPTR Flying Reagent Dispenser (FRD, Beckman Coulter, Brea, CA). The assay plates were incubated at room temperature for 0.5hr. Then 2.5ul each d2-labled cAMP and anti-cAMP-cryptate solutions were added separately to each well of the assay plates using an FRD and the assay plates were incubated at room temperature for 1hr.

Sequence of Beta-2 adrenergic receptor (Homo sapiens) (P07550 whole entry, looked up): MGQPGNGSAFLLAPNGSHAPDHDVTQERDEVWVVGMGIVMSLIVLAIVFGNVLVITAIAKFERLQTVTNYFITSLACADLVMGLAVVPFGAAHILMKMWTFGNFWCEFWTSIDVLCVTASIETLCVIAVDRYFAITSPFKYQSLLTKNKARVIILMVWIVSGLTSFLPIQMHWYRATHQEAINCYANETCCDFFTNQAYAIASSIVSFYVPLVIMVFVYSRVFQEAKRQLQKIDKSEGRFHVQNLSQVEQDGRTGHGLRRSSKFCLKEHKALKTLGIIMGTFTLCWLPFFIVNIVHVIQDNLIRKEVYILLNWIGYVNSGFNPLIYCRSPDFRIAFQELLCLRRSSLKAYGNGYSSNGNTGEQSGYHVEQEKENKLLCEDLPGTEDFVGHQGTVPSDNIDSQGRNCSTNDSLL

Row | Compound | Potency
1 | CCCCCOc1ccccc1/C(=C\SC)n1ccnc1 | inactive
2 | CS(C)=O | inactive
3 | c1ccc2c(c1)CCCC2C1=NCCN1 (stereo not given) | inactive
4 | CCOC(=O)/C=C/c1ccccc1 | inactive
5 | O=C1c2ccccc2C(=O)c2cc(S(=O)(=O)O)ccc21 | inactive
6 | NC(=O)N(O)[C@@H]1COc2cc(OCc3ccccc3)ccc21 | inactive
7 | COc1ccc2cc(CCC(C)=O)ccc2c1 | inactive
8 | COC(=O)CC(=O)C(C)(C)C | inactive
9 | SC1CCCC1 | inactive
10 | NCCCN(CCO)CCO | inactive
11 | CCCCCCCC1CCC(=O)O1 (stereo not given) | inactive
12 | C=CC(=O)[O-].C=CC(=O)[O-].[Zn+2] | inactive
13 | Cc1ccc(N/N=c2\c(=O)cc/c(=N\Nc3ccc(S(=O)(=O)O)cc3)c2=O)c(C)c1 | inactive
14 | CCCCC/C=C\C/C=C\CCCCCCCC(=O)NC(C)c1ccccc1 (stereo not given) | inactive
15 | COc1c2occc2cc2ccc(=O)oc12 | inactive
16 | Nc1nc(F)nc2c1ncn2[C@@H]1O[C@H](CO)[C@@H](O)[C@@H]1O | inactive
17 | c1ccc2sc(SN(C3CCCCC3)C3CCCCC3)nc2c1 | inactive
18 | CC(CO)(CO)[N+](=O)[O-] | inactive
19 | CO[C@@]1(NC(=O)Cc2cccs2)C(=O)N2C(C(=O)O)=C(COC(N)=O)CS[C@@H]21 | inactive
20 | NNC(=O)CP(=O)(c1ccccc1)c1ccccc1 | inactive

Row | Compound | Potency
21 | C=C1CC[C@H](O)CC1=C/C=C1\CCC[C@]2(C)[C@@H]([C@H](C)/C=C/[C@H](C)C(C)C)CC[C@@H]12 | inactive
22 | CN(C)CCN(Cc1ccccc1)c1ccccn1 | inactive
23 | Cc1cc2nc(N)sc2cc1C | inactive
24 | CCCCCOC(=O)Nc1nc(=O)n([C@@H]2O[C@H](C)[C@@H](O)[C@H]2O)cc1F | inactive
25 | CC(=O)OC(C)OC(=O)C(C)c1ccc(-c2ccccc2)c(F)c1 (stereo not given) | inactive
26 | CN(C)CCCO[C@@H]1[C@H]2OC(C)(C)O[C@H]2O[C@@H]1C(O)CO (stereo not given in full) | inactive
27 | CCS(=O)(=O)c1ccc(OC)c(C(=O)OC)c1 | inactive
28 | CCCCN1C[C@H](O)[C@@H](O)[C@H](O)[C@H]1CO | inactive
29 | CC(CC=O)CCCC(C)(C)O (stereo not given) | inactive
30 | O=C(CCCCCCC(=O)Nc1ccccc1)NO | inactive
31 | CC1CC(OC(=O)C(O)c2ccccc2)CC(C)(C)N1C (stereo not given) | inactive
32 | COc1ccc2c(c1)c(CC(=O)OC/C=C(\C)CC/C=C(\C)CCC=C(C)C)c(C)n2C(=O)c1ccc(Cl)cc1 | inactive
33 | CN1CCN(C(=O)C2CCCCC2)CC1 | inactive
34 | O=C(c1ccccc1)c1ccc(O)cc1O | inactive
35 | Cc1nccn1-c1ccc(Sc2cccc(C3(C(N)=O)CCOCC3)c2)cc1 | inactive
36 | C=C(C)C(=O)OCCOCCOCCOCCOC(=O)C(=C)C | inactive
37 | O=[N+]([O-])c1ccc(O)cc1 | inactive
38 | CCCCCCCCCCCCCCC[C@H](O)[C@@H](N)CO | inactive
39 | O=S1(=O)CCCC1 | inactive
40 | CCCCCCCCCCC=O | inactive
